“And” between values parts separate entries of the source, which are not always exact repeats. Equal entries are not always repeated. The panel holds about 79,000 compounds, 15% with a hit somewhere; the sample as a whole holds those more often. A number with no mark means an inactive call. The source made the active and inactive calls. No stated cut-off is given here; in the data, active means growth inhibition above about 70%; inactive means the rest.
Assays:
[1] = NCI Yeast Anticancer Drug Screen. Data for the rad50 strain (AID 155);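 further: 0% = growth of vehicle-only cultures of the same strain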; conditions: S. cerevisiae rad50 strain growth inhibition; at 50.0 µM; active compounds read high
Outline: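 DNA repair mutant yeast, compound exposure, growth read-out; inhibition is taken relative to vehicle.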

[2] = NCI Yeast Anticancer Drug Screen. Data for the mec2-1 strain (AID 157); conditions: S. cerevisiae mec2-1 strain, at 50.0 µM, active compounds read high
Outline: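 Test agents were screened against the mec2-1 yeast strain, with defined DNA repair or cell cycle alteration. Growth was scored as inhibition against vehicle-only controls.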

[3] = NCI Yeast Anticancer Drug Screen. Data for the sgs1 mgt1 strain (AID 161);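 further: 0% = growth of cultures given vehicle only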; conditions: S. cerevisiae sgs1 mgt1 strain, at 50.0 µM, active compounds read high
Outline: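 Read-out: growth inhibition vs vehicle controls. Cells: mutant yeast strain deficient in DNA damage repair.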

[4] = NCI Yeast Anticancer Drug Screen. Data for the cln2 rad14 strain (AID 165);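 further: 0% = growth equal to vehicle treated cultures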; conditions: S. cerevisiae cln2 rad14 strain, at 50.0 µM, active compounds read high
Outline: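 Growth of compound-exposed yeast (cln2 rad14 genotype) measured and expressed as inhibition relative to vehicle.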

[5] = NCI Yeast Anticancer Drug Screen. Data for the bub3 strain (AID 167); conditions: S. cerevisiae bub3 mutant strain, at 50.0 µM, active compounds read high
Outline: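 In this screen, a yeast mutant lacking normal mitotic checkpoint function is challenged with compound. Relative growth versus vehicle gives the inhibition value.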

[6] = NCI Yeast Anticancer Drug Screen. Data for the mlh1 rad18 strain (AID 175); conditions: S. cerevisiae mlh1 rad18 strain growth inhibition; at 50.0 µM; active compounds read high
Outline: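 In this whole-cell yeast screen, a strain with altered DNA damage repair is challenged with compound, and its growth is measured against matched vehicle-treated controls.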

Structure (SMILES) | growth inhibition [1] | growth inhibition [2] | growth inhibition [3] | growth inhibition [4] | growth inhibition [5] | growth inhibition [6]
CC(C)c1ccc(-n2c(=S)[nH]c3ccccc3c2=O)cc1 | -16.3% | -7% | -13.8% | -25% | -5.7% | 13.8%
O=c1cccc2n1CC1CNCC2C1 (centres undefined) | 10.6% | 13.4% | -16.2% | 7.65% | 15.7% | -22.1%
Cc1csc2n/c(=N/[N+](=O)[O-])sn12 | 51.5% | 26.9% | 46.8% | -12.5% | 50.4% | 44.1%
Cc1cc(N(CCCl)CCCl)ccc1C=Nc1ccccc1C(=O)O | 27.4% | 3.9% | 28.4% | 16.1% | 2.65% | 29.1%
CCC[CH2][Sn]([CH2]CCC)([CH2]CCC)[CH2]CC(=O)OC | 99.5% (active) | 99.4% (active) | 99.5% (active) | 99.3% (active) | 99% (active) | 99.5% (active)
O=NN1CCOC1=NC1CCCCC1 | -3.65% | -12.2% | -11.2% | -63% | -22.7% | -9%
NC(=O)CCCc1ccc([As]=O)cc1 (centres undefined) | -8.7% | -11.9% | -8.85% | -27.1% | -0.25% | 9.75%
CN(C)CCCCCCN(C)C | -8.85% | 3.9% | -12.5% | -9.8% | 6.9% | -4.75%
c1ccc(-c2ccc([As](c3ccccc3)c3ccccc3)cc2)cc1 | 11.4% | 4.5% | 19.6% | 3.85% | 7.6% | 11.8%
CC12CCC(OC3OC(CO)C(OC4OC(CO)C(O)C(O)C4O)C(O)C3O)CC1CCC1C2CCC2(C)C(C3=CC(=O)OC3)CCC12O (centres undefined) | 15.8% | -3.95% | -14.2% | -7.95% | 13.6% | 6.85%
O.O.[NH-]C1CCCCC1[NH-].[Pt+2] (centres undefined) | 19.6% | 33.6% | 6.25% | -5.95% | 3.05% | 44.2%
O=C(c1ccccc1)C1C(C(=O)c2ccccc2)N1C1CCCCC1 (centres undefined) | 81.8% (active) | 32% | 14.8% | 2.3% | 84.5% (active) | 80.8% (active)
CN(C)NP(c1ccccc1)c1ccccc1 | -2.55% | -3.8% | -5.95% | -6.1% | -18.2% | 1.1%
Cc1cc(C(C)(C)c2cc(C)c(O)c(C)c2)cc(C)c1O | 12.6% | -41.1% | -6.9% | 27.4% | -17.6% | -12.3%
Clc1ccc(Br)cc1 | 4.25% | -1.55% | -5.75% | -7.95% | 0.45% | -1.35%
COC(=O)C1C2CCCN2OC1(C)CO (centres undefined) | -2.6% | 12.5% | 12.4% | 2.45% | 12.9% | 2.1%
CC1=CC2C(C=C1)S(=O)(=O)N1CC21c1ccccc1 (centres undefined) | 20.9% | -31.4% | -11% | -8.3% | -20.6% | -3.9%
CC1CCC2[S][Sn]3([NH]C2C1)[NH]C1CC(C)CCC1[S]3 (centres undefined) | 97% (active) | 96.5% (active) | 99.1% (active) | 95.8% (active) | 98.2% (active) | 96.5% (active)
NC1CC2CCCCC2CC1c1ccccc1 (centres undefined) | 14.8% | 19.4% | 18.5% | 11.9% | -5.85% | 18.1%
CNc1cc(Cl)c(C#N)c(Cl)c1 | -2.6% | -2.7% | -0.7% | -39.2% | -24.6% | 9.25%

Structure (SMILES) | growth inhibition [1] | growth inhibition [2] | growth inhibition [3] | growth inhibition [4] | growth inhibition [5] | growth inhibition [6]
CN(C)CCC(=O)c1ccccc1 | 3.05% and -40.5% | 0.7% and 11.3% | 5.85% and -7.35% | -0.6% and -27.6% | 4.35% and -1.8% | 4.4% and 10.6%
CC(C)[CH2][Sn]([CH2]C(C)C)([CH2]C(C)C)[C](C)(C)C | 99.3% (active) | 99.7% (active) | 99.5% (active) | 99.2% (active) | 99.4% (active) | 99.5% (active)
CCCN(CCC)c1c([N+](=O)[O-])cc(C(=O)N(CC)CC)cc1[N+](=O)[O-] | 40.6% | 29.8% | 37.4% | 13.8% | 34.1% | 11.3%
CC(=O)Nc1nc(CCl)cs1 | 11.8% | -1.1% | 13.6% | 5.55% | 27.3% | 9.6%
Cc1cc(NN=O)nc(C)n1 | -3.05% | -4.05% | -1.35% | -14.4% | -1.8% | 5.7%
CC1=NN(c2cccc(S(=O)(=O)O)c2)C(=O)C1N=Nc1cc(Cl)cc(S(=O)(=O)O)c1O.O.[Cr] (centres undefined) | -19.4% | -25.1% | 3.1% | -0.7% | 8.35% | 9.35%
COc1cc([C@@H]2c3cc4c(c(O)c3C[C@H]3COC(=O)[C@@H]32)OCO4)cc(OC)c1OC | -5.65% and 13.2% | 9.3% and 7.85% | 2.65% and 2.95% | 0.1% and 15.8% | 15.4% and 23.4% | 28.2% and 30.5%
CNCC(=O)c1ccc(O)c(O)c1 | 2.4% | -10.1% | -30.6% | -9.35% | -38.9% | -6.75%
C[C@]12CCC(O)CC1=CC[C@@H]1[C@@H]2CC[C@]2(C)C(O)[C@H](n3ccnc3)C[C@@H]12 (some centres undefined) | 30.1% | 33.6% | -6.05% | 25.1% | -11.7% | -13.4%
COc1ccc(C(OCC2OC(n3ccc(NC(=O)c4ccccc4)nc3=O)CC2OP2(=S)SCCS2)(c2ccccc2)c2ccc(OC)cc2)cc1 (centres undefined) | 10.6% | -13.1% | -4.1% | 10% | 37% | 78.7% (active)
CC1([N+](=O)[O-])COP(=O)(NCc2ccccc2)OC1 (centres undefined) | 11.9% | -20.9% | -9.3% | -4.8% | 6.2% | 2.35%
Cc1ccc2nc(NC(=O)C(=O)C3C(=O)NC(=S)NC3=O)sc2c1 | -2.75% | -19.1% | 2.85% | 2.4% | -8.95% | -40%
Nc1ccc(C(=O)O)c(C(=O)O)c1 | -10.5% | -6.8% | 1.35% | -32% | -13.9% | -7.05%
OC1(CN2CCCCC2)N=C(c2ccccc2)c2ccsc2-n2cccc21 (centres undefined) | -19.6% | -22.6% | -25.2% | 22.2% | -11.5% | -3%
CCCCCCNC(=O)C(C)Br (centres undefined) | -7.35% | 4.9% | -0.55% | -12.4% | 9.95% | 1.85%
O=[N+]([O-])c1cc(Cl)ccc1Cl | 11.6% and 28.9% | 4.4% and -26.1% | 4.75% and -10.9% | 3.95% and -47.9% | -6.85% and -12.7% | 0.35% and -8.7%
Cc1nc(N)sc1S(=O)(=O)F | -41.9% | -29.7% | -21.6% | -14.1% | -29.4% | -5.15%
Cc1nc([N+](=O)[O-])c([N+](=O)[O-])n1CC(O)CCl (centres undefined) | 3.85% | -12.4% | 4.2% | 14.9% | -28.1% | 20.4%
CCN(CC)C(=O)N1CN(c2ccccc2)C2(CCN(CCCSc3ccc(F)cc3)CC2)C1=O | 13.5% | 0.65% | 15.8% | 12.4% | 48.4% | 20.6%
